Experimental data as given in the supplement of paper PMC3334620.
In all, about 33,000 sequences were measured (“E-score (-0.5 to 0.5)”: median about -0.016, highest 2% from about 0.31 on). The sample holds the highest values, similar sequences and a random draw of the others, so the mix is not that of the screen.

What follows are sequences tested against Cst6 (UniProt P40535) (assay: PBM E-score (8-mer binding enrichment) (E-score (-0.5 to 0.5)); higher = stronger / more preferred TF binding). Conditions: protein concentration: 200 nM; construct: GST-DNA-binding domain.
UniProt P40535, sequence (P40535 whole entry, the tested form may be a part): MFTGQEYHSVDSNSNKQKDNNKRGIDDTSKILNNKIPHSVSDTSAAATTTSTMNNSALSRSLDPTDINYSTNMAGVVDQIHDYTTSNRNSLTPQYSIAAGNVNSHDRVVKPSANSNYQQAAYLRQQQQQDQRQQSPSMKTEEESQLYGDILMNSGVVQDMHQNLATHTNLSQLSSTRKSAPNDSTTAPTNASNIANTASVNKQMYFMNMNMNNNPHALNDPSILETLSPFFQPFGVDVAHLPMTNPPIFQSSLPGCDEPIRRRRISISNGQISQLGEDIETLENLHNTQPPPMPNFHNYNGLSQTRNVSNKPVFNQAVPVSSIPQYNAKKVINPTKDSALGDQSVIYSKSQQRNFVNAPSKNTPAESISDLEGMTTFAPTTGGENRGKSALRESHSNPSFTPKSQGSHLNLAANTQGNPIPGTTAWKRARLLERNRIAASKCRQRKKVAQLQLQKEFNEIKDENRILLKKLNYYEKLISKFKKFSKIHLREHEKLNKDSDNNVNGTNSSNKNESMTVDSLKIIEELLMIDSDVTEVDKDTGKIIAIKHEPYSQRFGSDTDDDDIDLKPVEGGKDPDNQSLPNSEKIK
How it was run: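 Full-length yeast transcription factors or their DNA-binding domains, GST-tagged and expressed with PURExpress, were applied at about 100-200 nM to universal all-10-mer Agilent arrays. These arrays had been made double-stranded by primer extension on fresh or once-stripped slides. Detection used fluorescent anti-GST, normalisation used masliner, and E-scores for ungapped eight-base words pooled with reverse complements came from the Universal PBM Analysis Suite.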

Row | Sequence | PBM E-score
1 | TCGCGCCA | -0.0121
2 | GCCGTATA | 0.367
3 | ACGTTATC | 0.269
4 | AAACGCCG | 0.36
5 | CGAATTAG | 0.0675
6 | CCGTCAAC | 0.0147
7 | GATGATTA | 0.2
8 | ACGGGTCA | -0.0243
9 | ATCACGTA | 0.344
10 | CGTCACAC | 0.414
11 | CGACGGCA | -0.00873
12 | AGCTACTC | -0.274
13 | ATTTCGGG | 0.0105
14 | ACCTGCTA | -0.0708
15 | CAATGATG | 0.391
16 | CTATATTA | 0.333
17 | ACGTCAAC | 0.484
18 | ACGGTCAC | 0.152
19 | CGATGCAA | -0.0639
20 | CAAACTCA | 0.0635
21 | GTAATTAC | 0.287
22 | ATGCCGTG | 0.283
23 | CGCTGGAC | -0.297
24 | ATTCTTAC | 0.315

Row | Sequence | PBM E-score
25 | ATTATATC | 0.327
26 | TCCACCAA | -0.117
27 | AGACAAAT | 0.159
28 | CGCCCACC | -0.0447
29 | GACGTCGC | 0.236
30 | AGACCTAC | -0.227
31 | AATTACGA | 0.286
32 | AAACGTAT | 0.276
33 | CATACGCC | 0.156
34 | CGTCTACC | -0.0234
35 | CATCACCC | 0.308
36 | TCACGGCA | 0.224
37 | TAACTGTA | 0.032
38 | TATCATCA | 0.341
39 | CGATACTA | 0.1
40 | CGACGTCA | 0.491
41 | ACGTAACA | 0.386
42 | AATGAAAA | 0.236
43 | AAATGGCG | 0.142
44 | TATTTAAA | 0.308
45 | AGCCGACA | -0.162
46 | GGCATACA | -0.102
47 | CACGTATG | 0.204
48 | GCGCGCGA | 0.0433

Row | Sequence | PBM E-score
49 | GCCGATAC | -0.136
50 | TATTAAAA | 0.323
51 | AAGGAGGG | -0.0908
52 | CCTTTTCG | 0.021
53 | CTCACATC | 0.0865
54 | CCGGCGCA | -0.107
55 | AATCATGG | 0.0769
56 | CATACATG | 0.0541
57 | ATACGTTC | 0.0426
58 | AAAATGAT | 0.298
59 | AAACTCAC | 0.0463
60 | CGGCAACG | 0.0207
61 | AGTTGCGA | 0.0793
62 | CTAGATTC | -0.0987
63 | TGTGGAAA | 0.186
64 | ATTATATG | 0.306
65 | ACCGTCCC | -0.173
66 | CTTATAAA | 0.138
67 | CAACGTAA | 0.329
68 | TACACAAA | 0.311
69 | CTTCGTCC | -0.155
70 | ACCAGCAT | -0.104
71 | AGCTATCG | -0.106
72 | CGCCGCGA | 0.241

Row | Sequence | PBM E-score
73 | GTTACATA | 0.228
74 | ATATAAAC | 0.295
75 | CGTATGAA | 0.319
76 | ATGGCGTC | 0.311
77 | ATTGATGC | 0.262
78 | TAACGTTA | 0.149
79 | GCAGCCGA | -0.053
80 | AGATGATA | 0.211
81 | AAACGGCC | 0.084
82 | CTATAATA | 0.0135
83 | AGCCAGTG | -0.171
84 | AGTATATG | 0.111
85 | AAATATGA | 0.239
86 | TGATGACA | 0.368
87 | CTACGTAC | 0.00059
88 | GCAATTTA | 0.151
89 | AAGAATTG | 0.182
90 | CAAACTTG | -0.0352
91 | AACAGGCA | -0.0324
92 | ATTCCCGG | 0.041
93 | TACCTGCA | -0.0618
94 | ACGATGAT | 0.206
95 | CAACGTCG | 0.0638
96 | GAGCGTCA | 0.271

Row | Sequence | PBM E-score
97 | ACGCGTAA | 0.129
98 | TAGTCACA | 0.0725
99 | ACTGGTGA | -0.0583
100 | GCTTCGAA | -0.0925
101 | AAACAAAT | 0.192
102 | ACTATTAC | 0.201
103 | AGTGATGA | 0.284
104 | CAGGCGAG | -0.261
105 | CATGTCAA | 0.161
106 | AAATTACC | 0.199
107 | GTGCCGCA | 0.362
108 | AATGATTA | 0.344
109 | ATAACGTC | 0.38
110 | ACGATGCA | -0.00326
111 | CGTCAATA | 0.349
112 | CCACCTAA | -0.0425
113 | GGTTTTGA | 0.105
114 | AATATTGC | 0.257
115 | ATGATATG | 0.269
116 | CTCACTCA | 0.0247
117 | GACATCCC | -0.0212
118 | ATGATGTA | 0.462
119 | CATCGTAG | 0.00214
120 | ACTAAAGC | 0.0156

Row | Sequence | PBM E-score
121 | CCACGGCG | 0.309
122 | AATTGCGG | -0.0187
123 | CTAAAGAG | -0.0139
124 | ACGAACAC | 0.138
125 | AGATTGAG | 0.228
126 | AGAAAACG | 0.168
127 | AAAATTAG | 0.159
128 | CGCGCCGA | 0.137
129 | CAGACCTA | -0.00947
130 | TCACCAAA | 0.326
131 | GACGACGC | 0.074
132 | AATAGCCC | -0.132
133 | CAGCCTTA | -0.254
134 | CCGTAAAG | 0.00566
135 | CGGTTAAG | -0.0846
136 | ACCACCGA | -0.145
137 | ATCATCCC | 0.154
138 | GGCCCTGA | -0.208
139 | AATATTAA | 0.334
140 | GGTGGAGA | -0.338
141 | CATCAAAG | 0.0154
142 | TCGCCTAA | -0.0175
143 | ATGATGTC | 0.478
144 | CGACGACA | -0.054

Row | Sequence | PBM E-score
145 | AACAGAAA | 0.213
146 | GTCGTCGA | -0.00727
147 | ACCGGGAG | -0.317
148 | AGTCACTA | 0.209
149 | CGATGAGA | -0.048
150 | GGTCATAA | 0.213
151 | CAATTGTC | 0.0392
152 | AATGATGC | 0.347
153 | GGCACGTA | 0.119
154 | GAACAAAA | 0.186
155 | CCTCTCCC | -0.367
156 | GCAGCGCC | 0.0306
157 | AAGCTATG | -0.0495
158 | GGAGCTGA | -0.207
159 | AGAATGAC | 0.354
160 | GTAATCAC | 0.225
161 | AACGTTAC | 0.137
162 | AATGATCC | 0.026
163 | CGATTGTA | 0.0905
164 | AATGACAC | 0.273
165 | GATGACAA | 0.333
166 | CAAATTAA | 0.224
167 | AATTAATT | 0.311
168 | ATATGACA | 0.304

Row | Sequence | PBM E-score
169 | AACGCCGT | 0.373
170 | CATAAGAA | 0.342
171 | AATTGCGT | 0.315
172 | CATTGCGC | 0.0683
173 | ATAGATGC | -0.0272
174 | ATCATTTC | 0.246
175 | CGGTGCAA | -0.202
176 | GAATGACA | 0.259
177 | CAGATTGC | -0.0228
178 | ATTACGGG | 0.00617
179 | ATTATGTA | 0.355
180 | ACCTAGTA | -0.284
181 | CGTTCTCC | -0.174
182 | AGGGCCTA | -0.327
183 | CAATAGGA | -0.0291
184 | GATTACAC | 0.171
185 | CTACCTAG | -0.231
186 | AGGGTGAG | -0.176
187 | ATTGAAAA | 0.31
188 | ATAATCAG | 0.106
189 | GCATTGTA | 0.047
190 | AACGTCGG | -0.174
191 | ACGGCGTA | 0.358
192 | AGGACTGG | -0.203
